CYP2C19 inhib = blocks human cytochrome P450 2C19; P33261; CYP2C19 Supersomes, luciferin-H EGE luminescence, 30 min; inhibition, % at 5 µM; 21% of 96,000 active; AID 778;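 active = CYP2C19 inhibition above a set limit at 5 µM in the primary screen, cut at about 50% in these data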
Target sequence (P33261 whole entry, looked up): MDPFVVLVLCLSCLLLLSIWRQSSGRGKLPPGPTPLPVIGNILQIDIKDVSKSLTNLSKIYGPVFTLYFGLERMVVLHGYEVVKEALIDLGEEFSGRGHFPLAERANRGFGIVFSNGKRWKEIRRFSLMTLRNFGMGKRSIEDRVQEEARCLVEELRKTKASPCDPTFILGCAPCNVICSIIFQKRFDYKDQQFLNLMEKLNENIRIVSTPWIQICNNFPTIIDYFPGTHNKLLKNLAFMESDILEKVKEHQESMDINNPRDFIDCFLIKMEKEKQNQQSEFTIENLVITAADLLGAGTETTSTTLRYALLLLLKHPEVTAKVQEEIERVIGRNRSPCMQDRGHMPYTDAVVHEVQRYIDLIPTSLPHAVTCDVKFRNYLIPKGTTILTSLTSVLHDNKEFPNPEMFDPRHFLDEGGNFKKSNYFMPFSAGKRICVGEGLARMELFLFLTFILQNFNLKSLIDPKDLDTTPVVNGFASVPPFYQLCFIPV
CYP2C9 activ = increases human cytochrome P450 2C9 activity; P11712; recombinant CYP2C9, luciferin-H conversion, luminescence; stronger effect = higher value; factor 1 = untreated enzyme, 0 = blocked; activation factor at 5 µM; 1.4% of 96,000 active; AID 1024;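 active = activation factor of 2 or more for CYP2C9 at a 5 µM dose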
CYP2C9 inhib = human CYP2C9 inhibition; CYP2C9 Supersomes, luciferin-H conversion, luminescence; inhibition, % at 5 µM; 20% of 96,000 active; AID 777;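 active = blocking of liver enzyme CYP2C9 beyond about 50% at 5 µM, limit read from the data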
CYP2C19 activ = cytochrome P450 2C19 (human) activation | P33261 | recombinant CYP2C19, luciferin-H EGE luminescence; stronger effect = higher value; 0 = fully inhibited enzyme, 1 = untreated enzyme | activation factor at 5 µM | 96,000 tested, under 10 active | AID 1025;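 active = activation factor of at least 2 at 5 µM in the primary screen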
sEH act = activators of human soluble epoxide hydrolase; P34913; purified human sEH enzymatic activity, activator screen; activation, % at 2 µM; 0.04% of 91,000 active; in the data active = activation above about 37%
sEH inh = blocks human soluble epoxide hydrolase activity. P34913. recombinant human sEH enzymatic activity assay. inhibition, % at 2 µM. 0.34% of 91,000 active; in the data active = inhibition above about 80%
Hits are given with their value; . = inactive; / = no result shown. Most compounds without a hit are left out; they make up all but 27% or so of the library.

SMILES	CYP2C19 inhib	CYP2C9 activ	CYP2C9 inhib	CYP2C19 activ	sEH act	sEH inh
COc1ccc(S(=O)(=O)O/N=C2\CCCc3ccccc32)cc1	.	.	.	.	.	.
CC(=O)Nc1ccc(S(=O)(=O)NC(CC(=O)NCCC2=CCCCC2)C(C)C)cc1 (centres undefined)	95	.	.	.	.	.
Cc1ccc(NS(=O)(=O)c2ccc(NC(=O)c3ccc(Br)o3)cc2)c(C)c1	.	.	67	.	.	.
O=C(C1COc2ccccc2O1)N1CCn2c(nc3ccccc32)C1 (centres undefined)	85	.	.	.	.	.
CC(C)c1nnc(NC(=O)c2cccnc2)s1	.	.	.	.	.	.
CCCCn1ccnc1C(=O)c1cc(S(=O)(=O)N2CCOCC2)ccc1C	60	.	69	.	.	.
Cc1oc(C(=O)O)cc1COc1cccc2cccnc12	.	.	.	.	.	.
O=C(COc1ccc(S(=O)(=O)N2CCCC2)cc1Cl)NC1CCCC1	.	.	.	.	.	.
O=C1NC2(CCCCC2)N=C1c1ccc(F)cc1	.	.	.	.	.	.
COc1ccc2[nH]c(C)c(CN3CCC(C)CC3)c(=O)c2c1	.	.	.	.	/	/
COC(=O)c1c(-c2ccc(F)cc2)noc1N	.	.	.	.	.	.
Cc1nnsc1C(=O)Nc1ccc(Cl)cc1Cl	.	.	.	.	.	.
Cc1cc(C)c2nc(N)sc2c1	68	.	.	.	.	.
CCNc1nc(Oc2ccccc2)nc(OC(C)C(=O)OCC)n1 (centres undefined)	/	/	/	/	.	.
COc1cc(-c2nnc(SCC(=O)c3cc(C)n(CC4CCCO4)c3C)o2)cc(OC)c1OC (centres undefined)	.	.	.	.	.	.
COC(=O)c1cccc(NC(=O)CSc2nnc(C)n2Cc2ccccc2)c1	70	.	89	.	/	/
COc1cc2nc(CN(CCC(C)C)Cc3nc4cc(OC)c(OC)cc4c(=O)[nH]3)[nH]c(=O)c2cc1OC	.	.	56	.	.	.
COc1ccc(OC)c(S(=O)(=O)N2CCCc3ccccc32)c1	84	.	.	.	.	.
O=C(NCc1cccnc1)C1CCCCN1S(=O)(=O)c1ccc(F)cc1 (centres undefined)	80	.	.	.	.	.
Cc1cccc2cc(C(c3nnnn3Cc3ccccc3)N3CCN(c4ccccc4)CC3)c(=O)[nH]c12 (centres undefined)	.	.	50	.	.	.
O=[N+]([O-])c1ccc(Nc2nc(N/N=C\c3ccc4c(c3)OCO4)nc(N3CCCCC3)n2)cc1	.	.	.	.	.	.
COc1ccccc1N(C(=O)CNC(=O)c1ccco1)C(C(=O)NC1CCCC1)c1ccncc1 (centres undefined)	/	/	/	/	.	.
CCOC(=O)Cc1csc(NC(=O)C(C)(C)CC)n1	.	.	.	.	.	.
O=C(NC1CCCC1)C(c1ccc(Cl)cc1)N1CCOCC1 (centres undefined)	.	.	.	.	/	/
CCCCn1c(=S)[nH]c2c(oc3ccc(Cl)cc32)c1=O	/	/	/	/	.	.
SMILES	CYP2C19 inhib	CYP2C9 activ	CYP2C9 inhib	CYP2C19 activ	sEH act	sEH inh
C=CCSc1nnc2c(n1)OC=Nc1ccccc1-2	.	.	.	.	.	.
CCc1nnc(NCC(=O)N2CCc3ccccc32)s1	.	.	60	.	.	.
CCOC(=O)N1CCC(N(C(=O)Nc2cccc(OC)c2)C(C)CC)CC1 (centres undefined)	56	.	.	.	.	.
CC(C(=O)NC1CCCC1)N(C(=O)c1ccc(-c2ccccc2)[nH]1)c1ccccc1F (centres undefined)	70	.	61	.	.	.
O=[N+]([O-])c1cc(S(=O)(=O)C(F)(F)F)ccc1Sc1nc2ccccc2s1	63	.	51	.	.	.
COc1cc(NC(=O)CN(C)S(=O)(=O)c2ccc(C)cc2)cc(OC)c1	82.3	.	.	.	.	.
COc1ccc(NC(=O)c2ccc3c(c2)OCO3)cc1Cl	.	.	.	.	.	.
O=C(c1ccc(N2C(=O)C3CC=C(Cl)CC3C2=O)cc1)N1CCCCC1 (centres undefined)	.	.	.	.	.	.
O=C(/C=C/c1ccc(-c2ccccc2[N+](=O)[O-])o1)c1ccc(Br)cc1	.	.	.	.	.	.
CCOc1ccc(N2CC(C(=O)Nc3ncccc3C)CC2=O)cc1 (centres undefined)	.	.	.	.	.	.
